This experiment deals with LXRb homodimer (NR concentration 270 nM). As to the kind of experiment: PBM binding z-score (relative to random genomic background probes); higher = stronger binding; sequences stand for … in GC…GCGATTGACAGCGTAGAATGAAGG
The method, boiled down: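 Binding z-scores were set against random background probes. The data came from custom Agilent 4×180K protein-binding microarrays carrying double-stranded probes with 34-nt variable regions, incubated 1 h with ligand-free nuclear receptor dimers. Partner-specific antibodies detected binding, and scanned fluorescence was regression-normalized.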
As to CCCCGGAGGACAGAAGGTCAGAGCTGTCCGCTTT, the PBM binding z-score is -0.645.

CCTACGGGGCCAAAGGTCATTGATTCCAATGCTC: the PBM binding z-score turned out to be 0.715.

The sequence TAGCCTAGCTCATTCAGGGGCCAGTATAGAAAGC returned a PBM binding z-score of -0.132.

As to TAGCCTAGGTCATTGGGCTAGTATAGTACGCATC, the PBM binding z-score was -0.386.

ATATGTAGGTTAGGGTCATTCCGAAAGTAGGGAA registered a PBM binding z-score of 1.53.

For the sequence GACACAGGGTCAGCTAGAGGCCAGAGTATGGAAA, the PBM binding z-score is -0.984.

Take CGAACTAGGCCACCAGGACAGTGAAGAGGTTGGA: the PBM binding z-score was -0.94.

In turn, CCGTACGGGTCAAGGTTATAGCACGGGTGGTACG showed a PBM binding z-score of -0.132.

Consider CCTACAGGGCCAAAGGTCATTGATTCCAATGCTC, for which the PBM binding z-score was determined as 0.781.

As to CCTACTGGGCCATCAGGTGATTGATATCAACGTT, the PBM binding z-score was -0.864.

As for ATCGAATGGTCGAAGGTGAGTATACCCACCCGAA, the PBM binding z-score was -0.158.

In turn, CCTAGTTGGTCAGGAGGTCACAAACCGGATATGA returned a PBM binding z-score of 0.659.

On to ATACGTAGGTTACATCCGGGTCATTCAGGCTATG, for which the PBM binding z-score was found to be 0.366.

For the sequence CCTTACGGGTCACTGACAGGTCATAGCATTTGGA, the PBM binding z-score is -0.00143.

In the case of CCTAGTTGGTCAGGAGGCCACACACCGGATATGA, the PBM binding z-score is 0.0739.

Sequence CGAACTAGGTCACCTGGACAGTGAAGAGGTTGGA gave a PBM binding z-score of -0.443.

The sequence CGAACTAGGTCACCATGACAGTGAAGAGGTTGGA yielded a PBM binding z-score of 0.0449.

Sequence CCTACTGGGCCAAAAATGTCATTGATGCCGATAA came in with a PBM binding z-score of -0.655.

Regarding CGCACTAGGTCACCAGGACAGTGAAGAGGTTGGA, the PBM binding z-score was -0.125.

Take CGAACTATGTCACCAGGACAGTGAAGAGGTTGGA: the PBM binding z-score was -0.182.

With ATACCAAGGTTATCGTGAGGTCGTTGATACTAAC, the PBM binding z-score came to 0.533.

CCTACTGGGCGACGAAAGGTCATTGATTCAGTGA gave a PBM binding z-score of -0.175.

Turning to ATATGTAGGTTAGGATCATTCAGAAAGTAGGGAA, the PBM binding z-score is 0.084.

Take CGAGCTAGGTCACCAGGACAGTGAAGAGGTTGGA: the PBM binding z-score is -0.77.

Consider CCAGAAAGGTGAAAGGTAACTCAGTCTGGTACGC, for which the PBM binding z-score was -0.446.

Sequence CGTCAAAGTTCAACTAAGGTAACGTATAGCACGC displayed a PBM binding z-score of 2.2.

Regarding CGCACTAGGTCAAAGGACAGTGAAAGGCGACGTA, the PBM binding z-score is -0.151.

With CGAACTAGGTTACCAGGACAGTGAAGAGGTTGGA, the PBM binding z-score was -0.499.

ATATGTAGGTTAGGGTCGTTCAGAAAGTAGGGAA showed a PBM binding z-score of 1.65.

Turning to CGAACTAGGTCAAAGGACAGTGACAGGCGACGTA, the PBM binding z-score was -0.493.

In the case of CGTCCAAGGGCAGCAGGTCAGTGAAAGCGACGTG, the PBM binding z-score is -1.37.

Take CGAACTAGGTCACCAGGACACTGAAGAGGTTGGA: the PBM binding z-score was -0.211.

The sequence GCTTACGGGTCAAAGGTTACAGCATGAATAGAAT gave a PBM binding z-score of 0.89.

As to TTACCAAGGTGAAAGGTCGTTGAAGCACGCCTTG, the PBM binding z-score was -0.616.

As to CGAACTAGGTCAAAGGACAATGAAAGGCGACGTA, the PBM binding z-score was -0.0883.

Sequence GCTTACGGGTCAAAGGTTATAGTATGAATAGAAT returned a PBM binding z-score of 0.6.

As to CGTCCAAGGTCATAGGAGGTCACTGAAGACAGAT, the PBM binding z-score was 1.26.

Consider ATCGAAAGGTCGACGAGGTGAGTATGCACCGTTT, for which the PBM binding z-score amounted to 0.258.

In turn, CGAACTAGGTCTCCAGGACAGTGAAGAGGTTGGA came in with a PBM binding z-score of -1.01.

These data come from the supplement of paper PMC6555819.
